Source: PubChem BioAssay (EPA / NIEHS)
Records with an inconclusive call do not appear. The source made the active and inactive calls. The calls were made as follows: active = hit-call score of the fitted dose curve at least 0.9, where 1 is the maximum; inconclusive = response in the unintended direction; inactive = score below 0.9.

Legend:
[1] = test system: rat Monoamine Oxidase, MAO-A, Central (MAOAC), gene 29253; test: NVS_ENZ_rMAOAC: NovaScreen (NVS) Enzymatic Assay for rat Monoamine Oxidase, MAO-A, Central (MAOAC) (AID 2283243);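 also: potency refers to inhibition seen as signal drop below DMSO baseline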
Method in brief: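 Steps: rat brain protein extract dosed with test chemical (25 uM, duplicate, primary); incubated 1.5 h; radiolabelled product separated from substrate and counted. Signal loss versus DMSO scored as inhibition.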

[2] = biological target: Beta-2 adrenergic receptor (Homo sapiens) (UniProt P07550); test: NVS_GPCR_hAdrb2: NovaScreen (NVS) G Protein-Coupled Receptor Assay for human Adrenergic, Beta 2 Receptor (Adrb2) (AID 2283261)
Method in brief: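 Filter-based radioligand binding using receptor prepared from CHO cells, 1 h incubation, scintillation counting. Primary screen in duplicate at 25 uM, actives retested in concentration series; loss of binding relative to DMSO.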

[3] = biological target: human Dopamine Receptor D2 (DRD2), DRD2 (gene 1813) (UniProt P14416); test: NVS_GPCR_hDRD2s: NovaScreen (NVS) G Protein-Coupled Receptor Assay for human Dopamine Receptor D2 (DRD2) (AID 2283266)
Method in brief: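 Radioligand displacement used human DRD2 membranes extracted from CHO cells and was read by filter-based scintillation counting after 1.5 hours. Primary screening was in duplicate at 25 uM. Loss of signal versus DMSO was fitted, with concentration series in follow-up.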

[4] = biological target: human Adrenergic, Alpha 2A Receptor (Adra2A), ADRA2A (gene 150) (UniProt P08913); test: NVS_GPCR_hAdra2A: NovaScreen (NVS) G Protein-Coupled Receptor Assay for human Adrenergic, Alpha 2A Receptor (Adra2A) (AID 2283257)
Method in brief: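 Radioligand filter-binding was run on HT29-derived membranes, cell-free, read by scintillation counting 1 h after dosing. Primary screening was in duplicate at 25 uM, with concentration series in follow-up. Loss of signal versus DMSO indicates displacement.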

[5] = biological target: rat Monoamine Oxidase, MAO-B, Central (MAOBC), Maob (gene 25750) (UniProt P19643); test: NVS_ENZ_rMAOBC: NovaScreen (NVS) Enzymatic Assay for rat Monoamine Oxidase, MAO-B, Central (MAOBC) (AID 2283238)
Method in brief: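 Compounds were first tested in duplicate at 25 uM against MAO-B from rat brain tissue; those passing the inhibition threshold were retested in concentration series up to 50 uM. Radiodetection by scintillation counting at 1.17 h, analysed against DMSO baseline.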

[6] = biological target: Adenosine receptor A1 (Bos taurus) (UniProt P28190); test: NVS_GPCR_bAdoR_NonSelective: NovaScreen (NVS) G Protein-Coupled Receptor Assay for bovine Adenosine Receptor (AdoR), Non-selective Binding (AID 2283244)
Method in brief: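 Bovine striatal membranes, radioligand displacement binding, 1 h after dosing, filter-based scintillation counting. Screened in duplicate at 25 uM, then concentration-response up to 50 uM; loss of specific binding relative to DMSO.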

[7] = test system: guinea pig Leukotriene B4 Receptor (LTB4), gene 100379538; test: NVS_GPCR_gLTB4: NovaScreen (NVS) G Protein-Coupled Receptor Assay for guinea pig Leukotriene B4 Receptor (LTB4) (AID 2283247)
Method in brief: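 Radioligand displacement on guinea pig spleen membranes, filter-based scintillation counting 2 h after dosing. Primary duplicate single point at 25 uM; hits over threshold (e.g. 30% inhibition) run in concentration-response up to 50 uM, DMSO baseline.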

[8] = biological target: guinea pig Opioid, Kappa 1 Receptor (OpiateK), OPRK1 (gene 100135587) (UniProt P41144); test: NVS_GPCR_gOpiateK: NovaScreen (NVS) G Protein-Coupled Receptor Assay for guinea pig Opioid, Kappa 1 Receptor (OpiateK) (AID 2283252);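 also: radioligand displacement from kappa opioid receptor in guinea pig cerebellar membranes; active means reduced radioligand binding relative to DMSO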
Method in brief: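 Signal is scintillation counts of filter-trapped radioligand bound to guinea pig cerebellar membrane receptor, measured 2 hours post-dosing. Activity is loss of binding versus DMSO, first at 25 uM in duplicate, then as concentration series for actives.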

[9] = biological target: human Serotonin, 5-Hydroxytryptamine Receptor 6 (5HT6), HTR6 (gene 3362) (UniProt P50406); test: NVS_GPCR_h5HT6: NovaScreen (NVS) G Protein-Coupled Receptor Assay for human Serotonin, 5-Hydroxytryptamine Receptor 6 (5HT6) (AID 2283253)
Method in brief: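 Radioligand binding to 5HT6 in HEK293-derived membranes, cell-free, 1 h after dosing; bound ligand measured by filter-based scintillation counting. Primary screen in duplicate at 25 uM; actives retested in concentration series.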

[10] = biological target: human Adenosine A1 Receptor (AdoRA1), ADORA1 (gene 134) (UniProt P30542); test: NVS_GPCR_hAdoRA1: NovaScreen (NVS) G Protein-Coupled Receptor Assay for human Adenosine A1 Receptor (AdoRA1) (AID 2283254)
Method in brief: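 Each chemical is first tested twice at 25 uM, actives later in dilution series, against a radioligand bound to human cortex membranes; after 1 h, filter-retained counts are compared with DMSO controls, lower signal indicating displacement.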

[11] = biological target: human Serotonin, 5-Hydroxytryptamine Receptor 7 (5HT7), HTR7 (gene 3363) (UniProt P34969); test: NVS_GPCR_h5HT7: NovaScreen (NVS) G Protein-Coupled Receptor Assay for human Serotonin, 5-Hydroxytryptamine Receptor 7 (5HT7) (AID 2283255);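 also: hits reduce specific radioligand binding relative to DMSO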
Method in brief: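 Radioligand displacement on membranes from CHO cells expressing human 5HT7, 1 h incubation, filter-based scintillation counting. Primary screen used a single 25 uM concentration in duplicate; actives were followed up in concentration series.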

[12] = biological target: human Adenosine A2a Receptor (AdoRA2a), ADORA2A (gene 135) (UniProt P29274); test: NVS_GPCR_hAdoRA2a: NovaScreen (NVS) G Protein-Coupled Receptor Assay for human Adenosine A2a Receptor (AdoRA2a) (AID 2283256)
Method in brief: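 Radioligand displacement on HEK293-derived membrane protein, cell-free; filter-based scintillation counting 1.5 hours after dosing, loss of signal vs DMSO. Single-point duplicate screen at 25 uM, actives retested in concentration series.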

[13] = biological target: human Adrenergic, Alpha 2c Receptor (Adra2C), ADRA2C (gene 152) (UniProt P18825); test: NVS_GPCR_hAdra2C: NovaScreen (NVS) G Protein-Coupled Receptor Assay for human Adrenergic, Alpha 2c Receptor (Adra2C) (AID 2283259)
Method in brief: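 Radioligand binding on Sf9-expressed receptor membranes, 1 h after chemical dosing, filter-based scintillation read-out. Loss of binding fitted positively versus DMSO; primary duplicate screen at 25 uM, actives retested in concentration series.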

[14] = biological target: Type-1 angiotensin II receptor (Homo sapiens) (UniProt P30556); test: NVS_GPCR_hAT1: NovaScreen (NVS) G Protein-Coupled Receptor Assay for human Angiotensin II receptor type 1 (AT1) (AID 2283263)
Method in brief: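 Membranes from KAN-TS cells; radioligand competitive displacement, 3 h, filtration and scintillation counting. Single-point duplicate screen at 25 uM, then concentration-response up to 50 uM for hits; loss of signal fitted versus DMSO.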

[15] = biological target: sheep Cyclooxygenase-1 (Cox1), PTGS1 (gene 443551) (UniProt P05979); test: NVS_ENZ_oCOX1: NovaScreen (NVS) Enzymatic Assay for sheep Cyclooxygenase-1 (Cox1) (AID 2283239);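 also: actives reduce cyclooxygenase activity so potencies are for inhibitors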
Method in brief: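 Cell-free colorimetric assay of enzyme activity in a native extract of ovine seminal vesicles. Absorbance was read 0.66 hour after compound addition. Loss of signal relative to the DMSO negative control was scored, with actives from the 25 uM duplicate primary screen retested in concentration series.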

[16] = biological target: human Adrenergic, Beta 1 Receptor (Adrb1), ADRB1 (gene 153) (UniProt P08588); test: NVS_GPCR_hAdrb1: NovaScreen (NVS) G Protein-Coupled Receptor Assay for human Adrenergic, Beta 1 Receptor (Adrb1) (AID 2283258)
Method in brief: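 Cell-free radioligand displacement on receptor from human neuroepithelioma cells; 2 h after dosing, filter-based scintillation counting. Primary screen in duplicate at 25 uM, actives retested in concentration series; loss of signal vs DMSO baseline.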

[17] = biological target: rat Monoamine Oxidase, MAO-B, Peripheral (MAOBP), Maob (gene 25750) (UniProt P19643); test: NVS_ENZ_rMAOBP: NovaScreen (NVS) Enzymatic Assay for rat Monoamine Oxidase, MAO-B, Peripheral (MAOBP) (AID 2283242)
Protocol: NVS_ENZ_rMAOBP is a biochemical, single-readout assay that uses extracted gene-proteins from Rat brain in a tissue-based cell-free assay. Measurements were taken 1.17 hours after chemical dosing in a 96-well plate.NVS_ENZ_rMAOBP is one of one assay component(s) measured or calculated from the NVS_ENZ_rMAOBP assay. It is designed to make measurements of enzyme activity, a form of enzyme reporter, as detected with scintillation counting signals by Lysate-based radiodetection technology.Data from the assay component NVS_ENZ_rMAOBP was analyzed into 1 assay endpoint. This assay endpoint, NVS_ENZ_rMAOBP, was analyzed in the positive analysis fitting direction relative to DMSO as the negative control and baseline of activity. Using a type of enzyme reporter, loss-of-signal activity can be used to understand changes in the enzymatic activity as they relate to the gene Maob. Furthermore, this assay endpoint can be referred to as a primary readout, because this assay has produced multiple assay endpoints where this one serves a enzymatic activity function. To generalize the intended target to other relatable targets, this assay endpoint is annotated to the oxidoreductase intended target family, where the subfamily is monoamine oxidase. […]

Chain of human Adrenergic, Alpha 2c Receptor (Adra2C), ADRA2C (gene 152) (P18825 whole entry, looked up): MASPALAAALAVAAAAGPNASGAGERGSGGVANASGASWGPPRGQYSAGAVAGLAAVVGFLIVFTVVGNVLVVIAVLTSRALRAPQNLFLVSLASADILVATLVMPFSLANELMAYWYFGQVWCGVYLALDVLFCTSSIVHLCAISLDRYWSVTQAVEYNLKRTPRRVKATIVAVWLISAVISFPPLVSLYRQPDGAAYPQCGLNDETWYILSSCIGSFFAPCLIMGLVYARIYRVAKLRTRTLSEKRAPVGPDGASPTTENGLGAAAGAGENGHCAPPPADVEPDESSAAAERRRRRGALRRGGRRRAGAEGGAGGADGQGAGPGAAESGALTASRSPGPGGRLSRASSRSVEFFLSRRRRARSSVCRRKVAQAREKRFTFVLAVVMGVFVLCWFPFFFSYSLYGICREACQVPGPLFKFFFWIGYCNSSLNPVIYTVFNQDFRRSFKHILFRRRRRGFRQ
Chain of rat Monoamine Oxidase, MAO-B, Central (MAOBC), Maob (gene 25750) (P19643 whole entry, looked up): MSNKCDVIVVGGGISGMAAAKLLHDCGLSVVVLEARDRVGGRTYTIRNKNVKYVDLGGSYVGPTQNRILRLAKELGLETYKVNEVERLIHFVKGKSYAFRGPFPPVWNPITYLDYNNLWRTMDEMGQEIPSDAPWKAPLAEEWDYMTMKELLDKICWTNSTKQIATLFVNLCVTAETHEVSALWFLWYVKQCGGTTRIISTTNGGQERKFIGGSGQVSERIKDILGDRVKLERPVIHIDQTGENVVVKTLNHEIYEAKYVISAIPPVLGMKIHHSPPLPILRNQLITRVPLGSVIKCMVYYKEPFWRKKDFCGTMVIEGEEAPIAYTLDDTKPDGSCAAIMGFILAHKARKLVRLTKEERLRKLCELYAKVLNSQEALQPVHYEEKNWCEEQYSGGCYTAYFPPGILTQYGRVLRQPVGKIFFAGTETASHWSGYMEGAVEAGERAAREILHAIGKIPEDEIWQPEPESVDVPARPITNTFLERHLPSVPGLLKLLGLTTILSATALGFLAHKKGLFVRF
Chain of guinea pig Opioid, Kappa 1 Receptor (OpiateK), OPRK1 (gene 100135587) (P41144 whole entry, looked up): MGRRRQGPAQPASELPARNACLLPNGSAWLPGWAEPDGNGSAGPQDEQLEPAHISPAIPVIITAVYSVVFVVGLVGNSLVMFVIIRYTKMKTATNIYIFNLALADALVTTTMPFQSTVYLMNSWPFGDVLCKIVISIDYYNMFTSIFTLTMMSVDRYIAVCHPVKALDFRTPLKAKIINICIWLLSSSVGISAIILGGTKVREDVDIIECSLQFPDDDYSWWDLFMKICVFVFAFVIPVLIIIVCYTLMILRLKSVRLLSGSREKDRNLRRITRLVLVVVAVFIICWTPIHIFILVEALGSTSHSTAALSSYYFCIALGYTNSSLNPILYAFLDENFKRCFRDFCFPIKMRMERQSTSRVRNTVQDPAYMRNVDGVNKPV
Chain of human Adrenergic, Alpha 2A Receptor (Adra2A), ADRA2A (gene 150) (P08913 whole entry, looked up): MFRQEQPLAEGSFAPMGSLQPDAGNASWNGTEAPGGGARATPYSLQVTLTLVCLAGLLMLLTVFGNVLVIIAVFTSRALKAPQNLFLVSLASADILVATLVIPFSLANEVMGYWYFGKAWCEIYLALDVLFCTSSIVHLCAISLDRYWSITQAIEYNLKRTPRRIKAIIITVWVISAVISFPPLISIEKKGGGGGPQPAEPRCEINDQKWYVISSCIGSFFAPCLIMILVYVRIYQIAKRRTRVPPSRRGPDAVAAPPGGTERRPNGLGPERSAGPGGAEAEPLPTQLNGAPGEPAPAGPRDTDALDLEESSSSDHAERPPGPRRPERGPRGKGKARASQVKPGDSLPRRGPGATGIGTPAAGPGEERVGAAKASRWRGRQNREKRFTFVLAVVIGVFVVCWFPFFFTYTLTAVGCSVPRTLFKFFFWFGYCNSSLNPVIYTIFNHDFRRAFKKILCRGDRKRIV
Chain of Adenosine receptor A1 (Bos taurus) (P28190 whole entry, looked up): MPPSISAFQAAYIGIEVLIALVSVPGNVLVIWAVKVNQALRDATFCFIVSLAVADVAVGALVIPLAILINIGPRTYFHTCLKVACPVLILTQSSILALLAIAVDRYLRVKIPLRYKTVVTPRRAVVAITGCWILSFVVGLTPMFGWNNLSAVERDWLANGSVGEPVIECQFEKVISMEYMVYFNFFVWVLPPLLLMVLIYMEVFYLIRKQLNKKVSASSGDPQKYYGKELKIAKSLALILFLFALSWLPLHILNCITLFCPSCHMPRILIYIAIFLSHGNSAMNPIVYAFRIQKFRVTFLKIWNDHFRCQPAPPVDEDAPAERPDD
Chain of human Dopamine Receptor D2 (DRD2), DRD2 (gene 1813) (P14416 whole entry, looked up): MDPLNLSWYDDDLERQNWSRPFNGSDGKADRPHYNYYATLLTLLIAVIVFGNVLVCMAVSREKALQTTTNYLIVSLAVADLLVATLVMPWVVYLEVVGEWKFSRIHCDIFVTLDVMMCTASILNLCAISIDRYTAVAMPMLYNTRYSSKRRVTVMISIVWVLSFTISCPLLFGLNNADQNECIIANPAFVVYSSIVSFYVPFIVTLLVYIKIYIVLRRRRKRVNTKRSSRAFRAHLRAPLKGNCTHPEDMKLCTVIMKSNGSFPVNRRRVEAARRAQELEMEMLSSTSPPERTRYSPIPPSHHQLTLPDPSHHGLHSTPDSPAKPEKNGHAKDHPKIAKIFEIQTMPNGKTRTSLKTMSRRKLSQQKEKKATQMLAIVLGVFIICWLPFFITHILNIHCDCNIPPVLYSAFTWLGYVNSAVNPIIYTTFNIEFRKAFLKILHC
Chain of human Adenosine A2a Receptor (AdoRA2a), ADORA2A (gene 135) (P29274 whole entry, looked up): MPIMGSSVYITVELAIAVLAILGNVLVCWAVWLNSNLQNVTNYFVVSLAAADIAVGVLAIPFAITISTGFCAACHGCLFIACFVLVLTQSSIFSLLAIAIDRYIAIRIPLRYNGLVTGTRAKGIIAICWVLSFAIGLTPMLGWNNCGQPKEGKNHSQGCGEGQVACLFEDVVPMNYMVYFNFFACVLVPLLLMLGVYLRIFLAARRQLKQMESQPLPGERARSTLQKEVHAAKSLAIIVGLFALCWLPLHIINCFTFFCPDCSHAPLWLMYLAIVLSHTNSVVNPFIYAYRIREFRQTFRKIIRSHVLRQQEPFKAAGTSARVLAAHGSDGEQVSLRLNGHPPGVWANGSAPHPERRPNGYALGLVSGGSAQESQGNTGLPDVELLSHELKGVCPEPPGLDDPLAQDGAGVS
Chain of rat Monoamine Oxidase, MAO-B, Peripheral (MAOBP), Maob (gene 25750) (P19643 whole entry, looked up): as the sequence (P19643 whole entry, looked up) above
Chain of human Serotonin, 5-Hydroxytryptamine Receptor 6 (5HT6), HTR6 (gene 3362) (P50406 whole entry, looked up): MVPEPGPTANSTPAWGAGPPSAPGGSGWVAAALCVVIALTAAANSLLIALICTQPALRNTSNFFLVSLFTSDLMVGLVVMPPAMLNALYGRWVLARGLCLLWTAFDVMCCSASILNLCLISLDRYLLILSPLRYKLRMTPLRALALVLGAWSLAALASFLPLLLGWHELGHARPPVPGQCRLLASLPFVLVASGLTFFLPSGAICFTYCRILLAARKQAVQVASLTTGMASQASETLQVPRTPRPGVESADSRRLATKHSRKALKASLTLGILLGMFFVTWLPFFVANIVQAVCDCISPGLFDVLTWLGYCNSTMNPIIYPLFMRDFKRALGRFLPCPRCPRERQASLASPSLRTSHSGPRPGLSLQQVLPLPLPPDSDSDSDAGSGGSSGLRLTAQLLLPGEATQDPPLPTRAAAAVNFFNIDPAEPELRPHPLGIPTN
Chain of human Serotonin, 5-Hydroxytryptamine Receptor 7 (5HT7), HTR7 (gene 3363) (P34969 whole entry, looked up): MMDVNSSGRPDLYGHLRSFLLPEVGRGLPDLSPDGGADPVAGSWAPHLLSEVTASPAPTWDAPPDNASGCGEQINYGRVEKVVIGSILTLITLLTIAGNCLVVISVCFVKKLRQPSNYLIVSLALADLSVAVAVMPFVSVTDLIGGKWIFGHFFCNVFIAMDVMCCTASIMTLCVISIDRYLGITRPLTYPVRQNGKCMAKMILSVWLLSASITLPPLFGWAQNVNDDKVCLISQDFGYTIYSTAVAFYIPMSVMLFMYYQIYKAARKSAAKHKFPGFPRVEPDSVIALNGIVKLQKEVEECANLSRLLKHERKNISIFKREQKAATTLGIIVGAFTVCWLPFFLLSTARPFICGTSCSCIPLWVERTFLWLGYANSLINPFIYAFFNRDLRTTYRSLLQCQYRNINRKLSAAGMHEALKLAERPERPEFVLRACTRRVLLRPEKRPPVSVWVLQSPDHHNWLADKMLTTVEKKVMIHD
Chain of Beta-2 adrenergic receptor (Homo sapiens) (P07550 whole entry, looked up): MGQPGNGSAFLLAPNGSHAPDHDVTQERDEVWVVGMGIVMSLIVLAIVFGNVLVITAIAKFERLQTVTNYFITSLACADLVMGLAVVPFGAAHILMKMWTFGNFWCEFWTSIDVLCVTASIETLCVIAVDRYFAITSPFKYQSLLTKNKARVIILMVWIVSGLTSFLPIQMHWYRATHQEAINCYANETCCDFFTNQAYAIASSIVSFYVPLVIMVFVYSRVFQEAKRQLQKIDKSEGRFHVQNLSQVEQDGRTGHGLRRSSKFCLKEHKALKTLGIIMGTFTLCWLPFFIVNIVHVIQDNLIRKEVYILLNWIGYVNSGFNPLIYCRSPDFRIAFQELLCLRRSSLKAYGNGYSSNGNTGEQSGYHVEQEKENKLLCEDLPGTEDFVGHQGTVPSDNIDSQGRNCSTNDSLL

SMILES: c1ccc2c(c1)Nc1ccccc1S2
- AC50 [1]: 9.71 µM (active)

SMILES: ClC1=C(Cl)C2(Cl)C3C(Cl)C(Cl)CC3C1(Cl)C2(Cl)Cl (centres undefined)
- outcome [2]: inactive
- outcome [3]: inactive

SMILES: CC(Cc1ccc(OCC(=O)O)cc1)NCC(O)c1csc(C(F)(F)F)n1 (centres undefined)
- AC50 [4]: 25 µM (active)

SMILES: CC(C)(C)OOC(C)(C)C
- AC50 [5]: 13.1 µM (active)

SMILES: ClC(Cl)(Cl)c1ccccc1
- outcome [5]: inactive

SMILES: CSC(C)(C)C=NO
- outcome [6]: inactive
- outcome [7]: inactive
- outcome [8]: inactive
- outcome [9]: inactive
- outcome [10]: inactive
- outcome [11]: inactive
- outcome [12]: inactive
- outcome [4]: inactive
- outcome [13]: inactive
- outcome [14]: inactive

SMILES: O=C(O)C1C(C(=O)O)C2(Cl)C(Cl)=C(Cl)C1(Cl)C2(Cl)Cl (centres undefined)
- AC50 [7]: 2.88 µM (active)

SMILES: CC1(C)CN=C(NN=C(/C=C/c2ccc(C(F)(F)F)cc2)/C=C/c2ccc(C(F)(F)F)cc2)NC1
- AC50 [15]: 5.74 µM (active)
- AC50 [13]: 8.95 µM (active)

SMILES: N#Cc1c(-c2ccc(Cl)cc2)[nH]c(C(F)(F)F)c1Br
- outcome [12]: inactive

SMILES: Oc1ccc(I)cc1
- AC50 [1]: 19.9 µM (active)

SMILES: Nc1ccc([N+](=O)[O-])cc1Cl
- AC50 [1]: 15.1 µM (active)

SMILES: CCCCCCCc1ccc(O)cc1
- AC50 [5]: 25 µM (active)
- outcome [13]: inactive

SMILES: CCCN(CCC)c1c([N+](=O)[O-])cc(C(C)C)cc1[N+](=O)[O-]
- outcome [6]: inactive
- outcome [16]: inactive
- outcome [3]: inactive

SMILES: CCN(CC)c1ccccc1
- outcome [17]: inactive

SMILES: CCCCOCCOP(=O)(OCCOCCCC)OCCOCCCC
- AC50 [8]: 16.5 µM (active)
